According to PubChem BioAssay AID1508600 (Functional Genomics Laboratory (NCATS/FGL), 2020):
The campaign covered roughly 53,000 sequences. About 3,700 (7%) were called active. This is one part of a sample in which actives are shown more often than they occur. Unmarked numbers belong to inactive results.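 Rule for the calls: active = gene knockdowns whose robust z-score for IL-1 alpha signal is at least 2 or at most -2, so actives lie on both sides; inactive = the rest.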

assay: Components of the Cytosolic LPS Sensing Pathway: Gene Identification via Genome-wide siRNA Screen; conditions: RAW264.7 macrophages, IL-1a HTRF, actives lie on both sides, screened at 100 nM (by protocol), cells primed 5 h with Pam3CSK4 first;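 note: robust z of the log signal after scaling to non-targeting control siRNA wells of the plate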
Procedure, shortened: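 Mouse macrophage line RAW264.7 is transfected with siRNA (100 nM final), grown 48h, primed with TLR ligand Pam3CSK4 5 h and given intracellular LipidA 24 h. IL-1a in supernatant is read by HTRF and viability by luminescence.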

Sequence	z-score
GGAUAACCUUGAGUAGGUGTT against Olfr906	0.484
GGUACUACAAGAGAAAAGATT against Hdhd2	-0.958
CCUCAAAAUGGCUAUGGACTT against 1520401A03Rik	0.587
GGUAGGAAGCUAGAGAAAUTT against Synj2	0.139
GCCAUCGCUAACUUACGGATT against Gdpd5	-1.81
GGAGCAACACUUGCGUACUTT against Ccnq	1.32
GGCCAGGAAAGAUACAGGATT against Rab3c	0.486
GGAAUCUUUAGACCAUCUCTT against Myh1	5.3 (active)
GGUAUCUUGAGAAGCCAAUTT against Stat3	-0.536
GGCACAAUUUCUUUGAAUCTT against Ophn1	0.885
CCUCCAGAGUAUUGUCUAGTT against Ppfia3	1.26
CCGAAAAUGUGGUAAAGUATT against Smg1	0.948
GGAUAAUAGGAACAAUCUGTT against Sval1	0.207
CCGUAGAGAUCAACAACACTT against Npepl1	0.799
AGAAGAUACCGAUCAAGCGTT against Nsmce3	0.049
GCCCGUCCUGUUUGGAUUATT against Wdr53	0.501
GGGAACAGGAGAAAACGGATT against Bnipl	1.2
GGGAAUUCACACUGUCUGGTT against Tmem176a	-1.73
GCACUUGUGACUUAUUGGATT against Vmn2r-ps11	0.506
GCUCAAUUUACAAAAGCCCTT against Pik3c2a	-0.961
CCCUAACUCUGUUAAUGCATT against Casp14	-0.627
GGUUAUUCUGGCUAUGGGCTT against Taf15	-2.22 (active)
GCAACUUUUAAUUGGUCUATT against Agrn	-0.537
CGUGGCUCACAAUAAAUGCTT against Cfd	0.385
CCCAGCUAGACAGUCUUUCTT against Il11	2.58 (active)
CCCAAAGUGCUUUACAAUGTT against Aard	2.1 (active)
GGCACUGGAAAUAAAACCCTT against S100a14	-0.766
GCAGUGAACCGUAUUGGACTT against Ncam1	0.406
GGGCUUGUUUGACUUUCAUTT against Btd	0.175
GCUAAGUCGGAGCAGUUUUTT against Clba1	2.07 (active)
